# Data as given in article PMC7819943, “Rice protein-binding microarrays: a tool to detect cis-acting elements near promoter regions in rice”.
# The full ranking holds about 39,000 sequences; the median of “fluorescence intensity (a.u.)” is about 4,300, and the highest 2% start at about 39,000. What follows is part of a selection rich in the highest values, with near analogues and random picks from the rest.
# Molecular target: T1, OsSMF1 (Oryza sativa, UniProt Q6ZLB0 1-436)
# T1 sequence: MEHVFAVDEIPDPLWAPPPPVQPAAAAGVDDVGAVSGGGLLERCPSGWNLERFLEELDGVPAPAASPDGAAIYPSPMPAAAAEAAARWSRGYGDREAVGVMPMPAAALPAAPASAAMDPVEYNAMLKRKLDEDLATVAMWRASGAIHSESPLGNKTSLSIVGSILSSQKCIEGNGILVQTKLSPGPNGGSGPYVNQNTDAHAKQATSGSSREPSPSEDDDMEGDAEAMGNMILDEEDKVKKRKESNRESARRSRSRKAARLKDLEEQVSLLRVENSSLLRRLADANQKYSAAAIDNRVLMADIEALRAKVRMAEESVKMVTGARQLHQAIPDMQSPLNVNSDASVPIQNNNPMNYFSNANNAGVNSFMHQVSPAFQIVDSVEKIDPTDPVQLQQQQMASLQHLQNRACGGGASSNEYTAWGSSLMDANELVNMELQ
# Assay: protein-binding microarray (RPBM); PBS, 2% BSA, 51.3 ng/ul salmon testes DNA, 50 uM zinc acetate, 200 nM TF, 25 C, 1 h; high values mean tight binding
# Conditions: protein: recombinant; tags: N-terminal polyhistidine and DsRed monomer fusion (pET32a); chain copies: 2; label: CyDye5-dUTP incorporated in the synthesized complementary strand; 3' TTTTT single-stranded linker to array surface; dsDNA, one strand shown
# In short: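 Using Ni–NTA, transcription factors fused N-terminally to polyhistidine and DsRed were purified after expression in E. coli BL21-CodonPlus. These were incubated at 200 nM with a blocked, double-stranded custom Agilent array for 1 h at 25 °C in a buffer containing 50 µM zinc acetate, and the array was washed. The binding signal is per-feature fluorescence intensity (arbitrary units) on an Axon 4000B scanner.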
row,Sequence,binding signal
1,ATCCATAACTATGTAACGTCATAGCCACCCAGCCTCGCTTCGGAGTCACCTAGTGCAG,5580 fluorescence intensity (a.u.)
2,AAATGGCCTTGCACACCTTGTCATTGAAATTAAGAACAAACGGAGTCACCTAGTGCAG,6400 fluorescence intensity (a.u.)
3,CAATCATCAGCCACGTCCGCCGCCGCTTCAGCTGGATCGGCGGAGTCACCTAGTGCAG,4290 fluorescence intensity (a.u.)
4,CTCTCGAAGCTGCCCTAGCCTCTCCGCTGCTCCGATCCACCGGAGTCACCTAGTGCAG,24500 fluorescence intensity (a.u.)
5,GTGCTGTTCCTGCATGTGCATGCATGTATGAGTACGTACGCGGAGTCACCTAGTGCAG,3910 fluorescence intensity (a.u.)
6,GCATAGGAAGGTGACATGGCATATCCATGTGGCGATTTTGCGGAGTCACCTAGTGCAG,7280 fluorescence intensity (a.u.)
7,TTGCTGCAAATGACGTCGACATGTGCGTGGCATACCATGGCGGAGTCACCTAGTGCAG,15000 fluorescence intensity (a.u.)
8,CTTCCTTTGATAATATAATATATAGATAAATTCTCTAAGACGGAGTCACCTAGTGCAG,3200 fluorescence intensity (a.u.)
9,CACTCAAAATCTCTTTCGTGTCCACCTCACCTTGCACCACCGGAGTCACCTAGTGCAG,4870 fluorescence intensity (a.u.)
10,GCCTGTGGCCCACGCCGTCAGTGGGAGTGGCGGTGTCGGGCGGAGTCACCTAGTGCAG,3960 fluorescence intensity (a.u.)
11,GCAGCTGAAGTGGACCTGTCAGCAAGTAAAGCCAAGAGGCCGGAGTCACCTAGTGCAG,3470 fluorescence intensity (a.u.)
12,GAATAGTAACAATTAGTTTTGTGAATTTTGTGAAATACGCCGGAGTCACCTAGTGCAG,52300 fluorescence intensity (a.u.)
13,TCACGAACTGTGTACCGGATGCCACGTCACACAGTTGTCTCGGAGTCACCTAGTGCAG,41200 fluorescence intensity (a.u.)
14,GTTCGCCGTGGATTTCTTTTCTTGCGTCAGTGATACTGATCGGAGTCACCTAGTGCAG,5040 fluorescence intensity (a.u.)
15,AGAGGCGAAATCGCGGCTACGGAGGCGGCGGCGGTGGCGGCGGAGTCACCTAGTGCAG,3390 fluorescence intensity (a.u.)
16,TGTTTGGACATATGCATGGAGCATTAAATGTGGATGAAAACGGAGTCACCTAGTGCAG,4350 fluorescence intensity (a.u.)
17,TACGCCGTTACGTGGTATGGTGTTGTGCCATTTCAGTCGGCGGAGTCACCTAGTGCAG,3500 fluorescence intensity (a.u.)
18,CTATGACGGGTCGAAAACGGAACCCGTCAAAGATGAGTTACGGAGTCACCTAGTGCAG,18300 fluorescence intensity (a.u.)
19,ATGAGAGATAAGTAGATGACACATTCACAGTTGCTATAGTCGGAGTCACCTAGTGCAG,4040 fluorescence intensity (a.u.)
20,ACACTAGTAACAAAACTTGGCAATTTGGCATTTGGCATTTCGGAGTCACCTAGTGCAG,3300 fluorescence intensity (a.u.)
21,GCGGAAAGGGAAAGGCCCGACGAATGGGAGGAATCATATACGGAGTCACCTAGTGCAG,40300 fluorescence intensity (a.u.)
22,GCTTCTGCTGTGGCTGTGCTGAGCTTTCACAGTCACAGCCCGGAGTCACCTAGTGCAG,3550 fluorescence intensity (a.u.)

row,Sequence,binding signal
1,TTGCCGGTACTTTGGTACGTCATCCGTGTATAAGTCGGTTCGGAGTCACCTAGTGCAG,5840 fluorescence intensity (a.u.)
2,CCGTCTCCACGCACTCGAACGTCACCGACGACCCCGGCAGCGGAGTCACCTAGTGCAG,5490 fluorescence intensity (a.u.)
3,CATCGGTCATGGTGGCGTTGGTCATGTTGGCATGGCCGTCCGGAGTCACCTAGTGCAG,44000 fluorescence intensity (a.u.)
4,CATGCAGTCAATAGTGTGACTGTAACTTAAACGGTCACACCGGAGTCACCTAGTGCAG,3750 fluorescence intensity (a.u.)
5,TAAACACAATTCTCCCTAATTATTATTTCTGGATGATGAGCGGAGTCACCTAGTGCAG,41400 fluorescence intensity (a.u.)
6,ACGCGCTCGCCTCGCGTCATCGGATCAAATGGTGGAGGCGCGGAGTCACCTAGTGCAG,3970 fluorescence intensity (a.u.)
7,GATTCGAGATTCAGGTAGGTTGTATAGTTCACGGGAGCAACGGAGTCACCTAGTGCAG,64500 fluorescence intensity (a.u.)
8,ACCACACACACACTGACACTGTGACACAACACAACACGGCCGGAGTCACCTAGTGCAG,6920 fluorescence intensity (a.u.)
9,GCAGGAGCAAAGCGCTTACTTTTGCCTCACACTGTATAGTCGGAGTCACCTAGTGCAG,45400 fluorescence intensity (a.u.)
10,CGCAAACATTTTCGGAATATACGAATCCAGCGTTGCACTGCGGAGTCACCTAGTGCAG,3250 fluorescence intensity (a.u.)
11,TCGACCCACCGTCTGCCACGTCAGCTTGCCGCCCACCAATCGGAGTCACCTAGTGCAG,28900 fluorescence intensity (a.u.)
12,GAGAGTCGCCTTGTCAACATATGGCAGATGCAGCTGGTGCCGGAGTCACCTAGTGCAG,61100 fluorescence intensity (a.u.)
13,GTTCCACATGTCATCCTCTCCCTTTCTTCTTCCTCCCCTCCGGAGTCACCTAGTGCAG,3930 fluorescence intensity (a.u.)
14,AGAATTTTGCAGACCGAGGCTTGGCCACCGAGGCGCAAGCCGGAGTCACCTAGTGCAG,3790 fluorescence intensity (a.u.)
15,ATCGATCAGGCAATGAACCCATTATTGTTTGCCTCCAAAACGGAGTCACCTAGTGCAG,34100 fluorescence intensity (a.u.)
16,AGATTGCCATCGGACGCAGTAAAACGTGTCACTACCCCACCGGAGTCACCTAGTGCAG,7590 fluorescence intensity (a.u.)
17,CGGTGGCAGCCCGGCGGCGTGGAGCGCGCTGCTTAGCGCGCGGAGTCACCTAGTGCAG,53600 fluorescence intensity (a.u.)
18,CGTGCATCCGCTTGTGCTGCCACTTCGACAGCCCGCCCGGCGGAGTCACCTAGTGCAG,3570 fluorescence intensity (a.u.)
19,TCCGCGGCCCCGCTGGCCCACACGCATGCGTCCAAACAGCCGGAGTCACCTAGTGCAG,3940 fluorescence intensity (a.u.)
20,AGAAAAGGAGGAAAAGAATTTCCCTGGGATTTAAAATATTCGGAGTCACCTAGTGCAG,26300 fluorescence intensity (a.u.)
21,GCGCCGCTCCGTGTCCCTCCCAATCCGAACCGTTTCGCGCCGGAGTCACCTAGTGCAG,3500 fluorescence intensity (a.u.)
